We go through 40 compounds from PubChem BioAssay AID720664 (National Center for Advancing Translational Sciences (NCATS), 2013).

Records with an inconclusive call do not appear. The source made the active and inactive calls. The call rests on the fitted dose curve; in most records, active means well fitted inhibition curve with a large enough effect; inconclusive means small, poorly fitted or top-dose-only effect; inactive means flat fitted curve, though single readings scatter.

This assay deals with Galactokinase (Homo sapiens) (UniProt P51570). The assay can be described thus: qHTS for Inhibitors of Human Galactokinase (GALK): SAR round 3. The note with it: ADP detection luminescence, 1 h; series mostly up to 57.5 µM; activity change, negative = inhibition: at the top concentration. An excerpt: Inherited deficiency of galactose-1-phosphate uridyltransferase (GALT) can result in a potentially lethal disorder called Classic Galactosemia (OMIM 230400). Several lines of evidence indicate that an elevated level of galactose-1-phosphate (gal-1-p), the product of galactokinase (GALK), is a major, if not sole, pathogenic mechanism in patients with classic galactosemia. Therefore, finding inhibitors of GALK is a potential novel therapy for this inherent metabolic disease and is the long term goal of this project. Active compounds observed in the qHTS GALK assay (AID: 1868) were cherry picked and re-screened for validation. GALK (provided by Kent Lai) was assayed using ATP and D-(+)-Galactose (Sigma-Aldrich cat# G0750) as substrates. Promega ADP-Glo technology was used to detect the ADP product formed after the kinase reaction. Kinase reactions with and without GALK were used as negative and positive controls together with Protein Tyrosine Phosphatase CD45 inhibitor (EMD Bioscience cat# 540215) which is shown to inhibit GALK activity. Decrease in activity corresponds to inhibition of the enzyme, the desired outcome for this assay. NIH Molecular Libraries Probe Production Network [MLPCN] NIH Chemical Genomics Center [NCGC] Grant: MH085689-01 PI Name: Kent Lai, University of Utah
Chain of Galactokinase (Homo sapiens) (P51570 whole entry, looked up): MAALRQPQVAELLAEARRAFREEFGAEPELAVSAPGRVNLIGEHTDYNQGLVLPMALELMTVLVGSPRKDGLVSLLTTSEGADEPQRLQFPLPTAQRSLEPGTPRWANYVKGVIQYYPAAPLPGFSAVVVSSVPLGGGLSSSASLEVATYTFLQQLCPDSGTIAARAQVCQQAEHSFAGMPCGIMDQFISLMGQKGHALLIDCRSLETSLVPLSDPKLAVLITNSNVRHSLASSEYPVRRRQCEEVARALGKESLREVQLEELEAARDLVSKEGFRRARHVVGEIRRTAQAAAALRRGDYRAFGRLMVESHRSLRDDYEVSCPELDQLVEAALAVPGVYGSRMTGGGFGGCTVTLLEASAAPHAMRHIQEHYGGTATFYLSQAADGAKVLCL
Three uL/well of ATP-buffer solution (35 uM ATP, 20mM HEPES pH8.0, 5 mM MgCl2, 60 mM NaCl, 1 mM DTT, 0.01% BSA final concentration) was dispensed into 1536-well, assay plates (Greiner, solid white medium-binding plates) with Aurora Discovery BioRAPTR Flying Reagent Dispenser (FRD; Beckton-Dickenson). Compound and control solution (23 nL) was transferred to the assay plate using the Kalypsys 1536-pin tool apparatus. One uL/well GALK-galactose solution (5 nM GALK, 100 uM galactose, 20 mM HEPES pH8.0, 5 mM MgCl2, 60 mM NaCl, 1 mM DTT, 0.01% BSA final concentration) was then added using the FRD yielding a total kinase reaction volume of 4 uL/ well. After 1 hour of room temperature incubation, 4 uL Kinase-Glo Plus reagent was added for a final assay volume of 8 uL/well. Luminescence was detected with the ViewLux plate reader (Perkin Elmer, Waltham, MA) after 2 min incubation using a 1 sec exposure time and 2x binning.
As to `COc1ccccc1NC(=O)C1=C(C)NC(Nc2nc3ccccc3o2)=NC1c1ccccc1Br` (stereo not given), the “activity change, negative = inhibition” value was -19.2% (inactive).

Regarding `Cc1noc(C)c1S(=O)(=O)Nc1ccc(C(=O)Nc2ccc(OC(F)(F)F)cc2)cc1`, the “activity change, negative = inhibition” value was 3.01% (inactive).

With `O=C1CCCC2=C1C(c1[nH]ncc1Cl)N=C(Nc1cccnc1)N2` (stereo not given), the “activity change, negative = inhibition” value was 0.256% (inactive).

Turning to `Cc1cc(NC2=NC(c3[nH]ncc3Cl)C3=C(CCCC3=O)N2)no1` (stereo not given), the “activity change, negative = inhibition” value is -5.6% (inactive).

For the compound `O=C1CCCC2=C1C(c1ccccc1)N=C(Nc1nc3ccccc3o1)N2` (stereo not given), the “activity change, negative = inhibition” value is -25% (inactive).

As for `CC1(C)N=C(Nc2nc3ccccc3o2)NC2=C1C(=O)CCC2`, the “activity change, negative = inhibition” value is -19.7% (inactive).

With `COC(=O)c1ccc2nc(NC3=NC(c4[nH]ncc4Cl)C4=C(CCCC4=O)N3)oc2c1` (stereo not given), the “activity change, negative = inhibition” value is -1.92% (inactive).

For `O=C1CCCC2=C1C(c1cccnc1Br)N=C(Nc1nc3ccccc3o1)N2` (stereo not given), the “activity change, negative = inhibition” value is -21.8% (inactive).

Consider `COC(=O)c1ccccc1NC(=O)c1ccccc1OC(F)F`, for which the “activity change, negative = inhibition” value is 0.981% (inactive).

On to `O=C1CCCC2=C1C(c1ccccc1I)N=C(Nc1nc3ccccc3o1)N2` (stereo not given), for which the Potency was 6.11 µM (active).

`O=C1CCCC2=C1C(c1cccc(Oc3ccccc3)c1)N=C(Nc1nc3ccccc3o1)N2` (stereo not given): the “activity change, negative = inhibition” value is -7.55% (inactive).

In the case of `CCC1CCC2(C1)N=C(Nc1nc3ccccc3o1)NC1=C2C(=O)CCC1` (stereo not given), the Potency result is “inactive”.

With `CN1C(=O)NC(c2ccccc2Cl)C2=C1CCCC2=O` (stereo not given), the “activity change, negative = inhibition” value was -7.27% (inactive).

Consider `O=C1CCCC2=C1C1(CCSC1)N=C(Nc1nc3ccccc3o1)N2` (stereo not given), for which the Potency is 19.3 µM (active).

Take `CC1=C(C(=O)n2ccc3ccccc32)C(c2ccccc2Br)N=C(Nc2nc3ccccc3o2)N1` (stereo not given): the “activity change, negative = inhibition” value is -5.19% (inactive).

Consider `O=C1CCCC2=C1C1(CCCOC1)N=C(Nc1nc3ccccc3o1)N2` (stereo not given), for which the “activity change, negative = inhibition” value was -16.2% (inactive).

For `O=C1CCCC2=C1C(c1cccc(C(F)(F)F)c1)N=C(Nc1nc3ccccc3o1)N2` (stereo not given), the “activity change, negative = inhibition” value was -8.12% (inactive).

As for `Cc1cccc2oc(NC3=NC(c4[nH]ncc4Cl)C4=C(CCCC4=O)N3)nc12` (stereo not given), the Potency result is “inactive”.

As to `O=C1CCCC2=C1C(c1[nH]ncc1Cl)NC(=NCc1cccnc1)N2` (stereo not given), the “activity change, negative = inhibition” value was -7.25% (inactive).

As to `CCc1ccc2oc(=O)cc(CN3CCN(c4ccccc4F)CC3)c2c1`, the “activity change, negative = inhibition” value was 4.45% (inactive).

As for `O=C1CCCC2=C1C(c1[nH]ncc1Cl)N=C(Nc1nccs1)N2` (stereo not given), the “activity change, negative = inhibition” value was 2% (inactive).

Consider `O=C1CCCC2=C1C(c1[nH]ncc1Cl)N=C(Nc1nc3ccccc3s1)N2` (stereo not given), for which the “activity change, negative = inhibition” value is -4.86% (inactive).

As to `O=C1CCCC2=C1C(c1[nH]ncc1Cl)NC(=NCc1nccs1)N2` (stereo not given), the “activity change, negative = inhibition” value was 3.63% (inactive).

On to `Cn1cnc(CN=C2NC3=C(C(=O)CCC3)C(c3[nH]ncc3Cl)N2)c1` (stereo not given), for which the “activity change, negative = inhibition” value was -0.525% (inactive).

In the case of `COc1ccccc1C1N=C(Nc2nc3ccccc3o2)NC2=C1C(=O)CCC2` (stereo not given), the “activity change, negative = inhibition” value was -17.2% (inactive).

With `O=C1CCCC2=C1C(c1[nH]ncc1Cl)N=C(Nc1ccn[nH]1)N2` (stereo not given), the “activity change, negative = inhibition” value was 3.24% (inactive).

Take `O=C1NC2=C(C(=O)CCC2)C(c2ccccc2Cl)N1` (stereo not given): the “activity change, negative = inhibition” value is 1.11% (inactive).

As to `Cc1ccc2oc(NC3=NC(c4[nH]ncc4Cl)C4=C(CCCC4=O)N3)nc2c1` (stereo not given), the “activity change, negative = inhibition” value was 0.986% (inactive).

For `O=C1CCCC2=C1[C@@]1(CCC(c3ccccc3)C1)N=C(Nc1nc3ccccc3o1)N2` (stereo not given in full), the “activity change, negative = inhibition” value is 0.128% (inactive).

As to `O=C1CCCC2=C1C(c1c(Cl)cccc1Cl)N=C(Nc1nc3ccccc3o1)N2` (stereo not given), the “activity change, negative = inhibition” value was -16.4% (inactive).

On to `CNC(=O)C1=C(C)NC(Nc2nc3ccccc3o2)=NC12CCCC2`, for which the “activity change, negative = inhibition” value was -15.1% (inactive).

For the compound `O=C1CCCC2=C1C(c1ccncc1Cl)N=C(Nc1nc3ccccc3o1)N2` (stereo not given), the Potency was 19.3 µM (active).

Consider `O=C1CCCC2=C1C(c1ccc(F)cc1)N=C(Nc1nc3ccccc3o1)N2` (stereo not given), for which the “activity change, negative = inhibition” value is -5.82% (inactive).

Consider `O=C1C2=C(CN1Cc1ccccc1)NC(Nc1nc3ccccc3o1)=NC2c1ccccc1Cl` (stereo not given), for which the “activity change, negative = inhibition” value was -1.63% (inactive).

`CN(Cc1ccccc1)C(=O)C1CCN(Cc2cccc3ccccc23)CC1`: the “activity change, negative = inhibition” value was 1.16% (inactive).

As for `O=C1CCCC2=C1C(c1[nH]ncc1Cl)NC(=NCc1ccccn1)N2` (stereo not given), the “activity change, negative = inhibition” value is 1.69% (inactive).

Consider `O=C1CCCC2=C1C(c1cccnc1Cl)N=C(Nc1nc3ccccc3o1)N2` (stereo not given), for which the “activity change, negative = inhibition” value was -21.4% (inactive).

On to `O=C1CCCC2=C1C(c1[nH]ncc1Cl)NC(=NCCc1cccnc1)N2` (stereo not given), for which the “activity change, negative = inhibition” value was 1.96% (inactive).

With `O=C(Nc1nnc(S(=O)(=O)N2CCOCC2)s1)c1cccc(Br)c1`, the “activity change, negative = inhibition” value was -11.9% (inactive).

As for `O=C1CCCC2=C1C1(CCCC1)N=C(Nc1nc3cc(-c4ccccc4)ccc3o1)N2`, the “activity change, negative = inhibition” value was -10.9% (inactive).
